# In PubChem BioAssay (Tox21):
# Unmarked numbers belong to inactive results. Inconclusive results are not listed. Where a call stands in place of a potency, no number is given. Activity calls are given as the source filed them. Unless noted, calls follow the shape of the dose curve; as a rule, active = well fitted curve in the direction sought with a large enough effect in the repeat runs; inconclusive = weak or mixed curves; inactive = no such curve, though single readings can be large; an effect the other way counts as inactive or inconclusive.
# Legend:
# [1] = qHTS assay to identify small molecule agonists of the hypoxia (HIF-1) signaling pathway - cell viability counter screen (AID 1224844; calls by dose curve; also: nearly all actives have a fitted effect of over 50% in size)
# Procedure, shortened: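 Viability counter screen: HRE-bla ME-180 cells plated 5 hrs before compound addition, treated 17 hrs at 37C and 5% CO2, then CellTiter-Glo added after the FRET reporter read; luminescence after 30 min.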
# [2] = qHTS assay to identify small molecule agonists of the hypoxia (HIF-1) signaling pathway (AID 1224846; active = well fitted activation curve with a large enough effect in the signal ratio in the repeat runs, not every such curve was filed as active; the % refers to the signal ratio)
# Procedure, shortened: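 Agonist mode reporter screen. ME-180 cells stably expressing bla under HRE control received test compounds in DMSO for 17 hrs (37C, 5% CO2), and beta-lactamase activity was then detected with the CCF4-AM FRET substrate.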
# [3] = qHTS assay to identify small molecule agonists of H2AX - cell viability counter screen (AID 1224847; calls by dose curve; also: top concentration of the series differs between compounds; nearly all actives have a fitted effect of over 30% in size)
# Procedure, shortened: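 CHO-K1 wt, 1000 cells/well, o/n 37C; cpds 15 conc, 3 h 37C, 0.76% DMSO; CellTiter-Glo, 30 min RT, luminescence.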
# [4] = qHTS RealTime-Glo MT Cell Viability Assay in HepG2 cells - 24 hour (AID 1224867); also: nearly all actives have a fitted effect of over 50% in size
# Procedure, shortened: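 qHTS, HepG2, 600 cells/well, RealTime-Glo (NanoLuc + prosubstrate) added with cells; 5 h preincubation; DMSO compound addition; 37 C; luminescence at 0/8/16/24/32/40 h.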
# [5] = qHTS RealTime-Glo MT Cell Viability Assay in HEK293 cells - 32 hour (AID 1224868); also: nearly all actives have a fitted effect of over 50% in size; also: potency is read from the fitted curve at half-maximal effect; as to activity change, negative = cytotoxic: top concentration of the series differs between compounds
# Procedure, shortened: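 Assay medium contained NanoLuc luciferase plus cell-permeant prosubstrate, added with HEK293 cells at 600 cells/well. After 5 h at 37 C/5% CO2 compounds were added; plates stayed at 37 C for 40 h with serial luminescence reads.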
# [6] = qHTS RealTime-Glo MT Cell Viability Assay in HepG2 cells - 40 hour (AID 1224870); also: nearly all actives have a fitted effect of over 50% in size
# Procedure, shortened: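 HepG2 cells mixed with RealTime-Glo MT reagents (NanoLuc plus cell-permeant prosubstrate) were seeded at 600 cells/well, incubated 5 h at 37 C/5% CO2, then pinned with compounds in DMSO; nonlytic luminescence tracked viability during 40 h treatment.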
# [7] = A CellTox Green Cytotoxicity Assay to monitor cytotoxicity in HEK293 cells - 0 hour (AID 1224869); also: nearly all actives have a fitted effect of over 50% in size; also: potency is read from the fitted curve at half-maximal effect
# Procedure, shortened: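 Dead-cell fluorescence measured kinetically: asymmetric cyanine dye, HEK293, 600 cells/well, 5 h settle, 23 nL cpd/DMSO, 37 C, reads 0–40 h every 8 h.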
# [8] = qHTS assay to identify small molecule antagonists of the estrogen related receptor (ERR) signaling pathway from Tox21 library (AID 1224848); also: nearly all actives have a fitted effect of over 50% in size; also: potency is read from the fitted curve at half-maximal effect
# Procedure, shortened: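 First, 2,000 ERR cells per well were plated and held 6 h at 37 C/5% CO2. Next, compounds in DMSO were pinned in and left 18 h at 37 C. Finally, ONE-Glo was added and luminescence read after 30 min at room temperature.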
# [9] = qHTS assay to identify small molecule agonists of the estrogen related receptor (ERR) signaling pathway from Tox21 library (AID 1224849; calls by dose curve; also: nearly all actives have a fitted effect of over 15% in size); details: ERR reporter cell line, ONE-Glo luciferase, 18 h; at 92.4 µM (top of the series) unless noted
# Procedure, shortened: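 Quantitative HTS in agonist format: NTP ERR cell line, compounds transferred in DMSO after 6 h plating, 18 h incubation at 37 C, ONE-Glo luminescence endpoint.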
# [10] = qHTS assay to identify small molecule agonists of H2AX (AID 1224845; active = well fitted activation curve with a large enough effect in the signal ratio in the repeat runs, not every such curve was filed as active; the % refers to the signal ratio; also: potency is read from the fitted curve at half-maximal effect)
# Procedure, shortened: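 Wild-type CHO-K1 cells plated overnight, then exposed 3 hr at 37C to compounds at 15 concentrations (0.76% DMSO). Lysed, then HTRF anti-pH2AX(S139)-cryptate/anti-H2AX-d2 detection after 24 hr at room temperature; emissions 665 and 620 nm.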
smiles,measurement,setting,value
CCOP(=S)(OCC)SCSP(=S)(OCC)OCC,Potency,[1],inactive
same,outcome,[2],inactive
same,Potency,[3],inactive
same,Potency,[4],inactive
same,Potency,[5],inactive
same,Potency,[6],inactive
Cc1ccccc1CO[C@@H]1C[C@@]2(C(C)C)CC[C@]1(C)O2,Potency,[1],inactive
same,outcome,[2],inactive
same,Potency,[4],inactive
same,Potency,[5],inactive
same,Potency,[7],inactive
same,Potency,[6],inactive
O=[N+]([O-])c1ccc2c3c(cccc13)CC2,Potency,[1],inactive
same,outcome,[2],inactive
same,Potency,[3],inactive
same,Potency,[4],inactive
same,Potency,[5],inactive
same,Potency,[7],inactive
same,Potency,[6],inactive
CC(C)(C)OC(=O)c1ncn2c1[C@@H]1CCCN1C(=O)c1c(Br)cccc1-2,Potency,[1],inactive
same,outcome,[2],inactive
same,Potency,[3],inactive
same,Potency,[8],23.7 µM (active)
same,"activity change, positive = activation",[9],-34.2% [at 42.5 µM]
same,Potency,[4],inactive
same,Potency,[5],inactive
same,Potency,[7],inactive
same,Potency,[6],inactive
CC(C)(C)C(=O)C(Oc1ccc(Cl)cc1)n1cncn1 (centres undefined),Potency,[1],inactive
same,Potency,[10],inactive
same,Potency,[3],inactive
same,Potency,[4],inactive
same,Potency,[7],inactive
same,Potency,[6],inactive
CNCC(=O)c1ccc(O)c(O)c1,Potency,[1],inactive
same,outcome,[2],inactive
same,Potency,[3],inactive
same,Potency,[4],inactive
same,Potency,[5],inactive
same,Potency,[6],inactive
CCN(CC)C(=O)[C@@H]1C=C2c3cccc4[nH]cc(c34)C[C@H]2N(C)C1,Potency,[1],inactive
same,outcome,[2],inactive
same,Potency,[3],inactive
same,"activity change, positive = activation",[9],-24.6% [at 240 µM]
same,Potency,[4],inactive
same,Potency,[7],inactive
same,Potency,[6],inactive
CCCSP(=S)(OCC)Oc1ccc(Cl)cc1Cl (centres undefined),Potency,[1],inactive
same,outcome,[2],inactive
same,Potency,[8],inactive
same,"activity change, positive = activation",[9],2.16%
same,Potency,[4],inactive
same,Potency,[5],inactive
same,Potency,[6],inactive
CN1C(=S)CN=C(c2ccccc2)c2cc(Cl)ccc21,Potency,[1],inactive
same,outcome,[2],inactive
same,Potency,[3],inactive
same,Potency,[4],inactive
same,Potency,[7],5.35 µM (active)
same,Potency,[6],inactive
CCCCOC(=O)c1ccccc1C(=O)O,Potency,[10],inactive
same,outcome,[2],inactive
same,Potency,[3],inactive
same,Potency,[4],inactive
same,Potency,[5],inactive
same,Potency,[7],inactive
same,Potency,[6],inactive
CCOc1nc(C(Cl)(Cl)Cl)ns1,Potency,[10],inactive
same,outcome,[2],inactive
same,Potency,[3],inactive
same,"activity change, positive = activation",[9],-11.7%
same,Potency,[4],inactive
same,Potency,[5],inactive
same,Potency,[7],inactive
same,Potency,[6],inactive
CC(C)COP(=O)(OCC(C)C)OCC(C)C,Potency,[1],inactive
same,outcome,[2],inactive
same,Potency,[8],inactive
same,"activity change, positive = activation",[9],-2.2%
same,Potency,[4],inactive
same,Potency,[5],inactive
same,Potency,[7],inactive
same,Potency,[6],inactive
O=[N+]([O-])c1cc(Cl)c(Cl)c(Cl)c1,Potency,[1],inactive
same,outcome,[2],inactive
same,Potency,[3],inactive
same,Potency,[4],inactive
same,Potency,[5],inactive
same,Potency,[7],inactive
same,Potency,[6],inactive
CCC(C)(C)c1cc(-n2nc3ccccc3n2)c(O)c(C(C)(C)CC)c1,Potency,[10],inactive
same,outcome,[2],inactive
same,Potency,[3],inactive
same,Potency,[8],39.2 µM (active)
same,"activity change, positive = activation",[9],-66.5%
same,Potency,[4],inactive
same,Potency,[5],22.2 µM (active)
same,Potency,[6],inactive
CC1=C(C(=O)Nc2ccccc2)S(=O)(=O)CCO1,Potency,[10],inactive
same,Potency,[3],inactive
same,Potency,[4],inactive
same,Potency,[5],48.9 µM (active)
same,Potency,[7],inactive
CCOP(=S)(OCC)SCSc1ccc(Cl)cc1,Potency,[1],inactive
same,outcome,[2],inactive
same,Potency,[4],inactive
same,Potency,[5],inactive
same,Potency,[7],inactive
same,Potency,[6],inactive
COC(=O)C1=CCCN(C)C1,Potency,[1],inactive
same,Potency,[10],inactive
same,Potency,[3],inactive
same,Potency,[4],inactive
same,Potency,[5],inactive
same,Potency,[6],inactive
CC(=O)CC(c1ccc(Cl)cc1)c1c(O)c2ccccc2oc1=O (centres undefined),Potency,[1],inactive
same,outcome,[2],inactive
same,Potency,[4],inactive
same,Potency,[5],inactive
same,Potency,[7],inactive
same,Potency,[6],inactive
C=C(C)CN(CC)c1c([N+](=O)[O-])cc(C(F)(F)F)cc1[N+](=O)[O-],Potency,[1],inactive
same,Potency,[10],inactive
same,Potency,[8],inactive
same,"activity change, positive = activation",[9],1.77%
same,Potency,[4],inactive
same,Potency,[5],inactive
same,Potency,[7],inactive
same,Potency,[6],inactive
C=C(C)[C@@H]1CC=C(C=O)CC1,Potency,[1],inactive
same,outcome,[2],inactive
same,Potency,[3],inactive
same,Potency,[8],inactive
same,"activity change, positive = activation",[9],-5.19%
same,Potency,[4],inactive
same,Potency,[5],inactive
same,Potency,[6],inactive
Cc1ncc(CNC(=O)N(CCCl)N=O)c(N)n1,Potency,[1],inactive
same,Potency,[10],inactive
same,Potency,[3],inactive
same,Potency,[4],inactive
same,Potency,[5],inactive
same,Potency,[6],inactive
O=C1c2ccccc2C(=O)c2ccccc21,"activity change, negative = cytotoxicity",[1],-0.0454% [at 15.8 µM]
same,activation,[2],0.0544% [at 15.8 µM]
same,"activity change, negative = cytotoxicity",[3],8.07% [at 31.6 µM]
same,"activity, negative = inhibition",[8],18.9% [at 19 µM]
same,"activity change, positive = activation",[9],10.5% [at 19 µM]
same,"activity change, negative = cytotoxicity",[4],0.705% [at 15.8 µM]
same,"activity change, negative = cytotoxic",[5],15.3% [at 15.8 µM]
same,cytotoxicity,[7],6.35% [at 15.8 µM]
same,"activity change, negative = cytotoxic",[6],0.48% [at 15.8 µM]
CC(=O)[C@H]1CC[C@H]2[C@@H]3CC[C@H]4C[C@H](O)CC[C@]4(C)[C@H]3C(=O)C[C@]12C,Potency,[10],inactive
same,Potency,[3],inactive
same,"activity change, positive = activation",[9],-14.9% [at 42.5 µM]
same,Potency,[4],inactive
same,Potency,[7],inactive
same,Potency,[6],inactive
CCCCOP(=O)(O)OCCCC,Potency,[1],inactive
same,outcome,[2],inactive
same,Potency,[4],inactive
same,Potency,[5],inactive
same,Potency,[7],inactive
same,Potency,[6],inactive
COc1ccc2c(c1OC)CN1CCc3cc4c(cc3C1C2)OCO4 (centres undefined),Potency,[1],inactive
same,Potency,[10],inactive
same,Potency,[4],inactive
same,Potency,[6],inactive
N#Cc1ccncc1,Potency,[1],inactive
same,outcome,[2],inactive
same,Potency,[3],inactive
same,Potency,[8],inactive
same,"activity change, positive = activation",[9],5.77%
same,Potency,[4],inactive
same,Potency,[5],inactive
same,Potency,[7],inactive
same,Potency,[6],inactive
CCOP(=S)(Oc1cnc(C(C)(C)C)nc1)OC(C)C (centres undefined),Potency,[1],inactive
same,outcome,[2],inactive
same,"activity change, positive = activation",[9],-20.7%
same,Potency,[4],inactive
same,Potency,[5],inactive
same,Potency,[6],inactive
C#C[C@]1(O)C=C[C@H]2[C@@H]3CCC4=CC(=O)CC[C@@H]4[C@H]3CC[C@@]21CC,Potency,[1],inactive
same,Potency,[10],19.6 µM (active)
same,Potency,[3],inactive
same,Potency,[4],inactive
same,Potency,[7],inactive
same,Potency,[6],inactive
